Screening data from PubChem.
KCNQ2 block: blocks the rat KCNQ2 potassium channel | AID 2156 | CHO-K1 KCNQ2, FluxOR thallium flux, 20 min; active compounds read low | 310,000 tested, 1.1% active | B-score at 10 µM | O88943;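 active means fluorescence ratio B-score at most minus 3 library SDs, with starting brightness B-score within 2 library SDs, cut at about -5.5 in these data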
Target sequence (O88943 whole entry, looked up): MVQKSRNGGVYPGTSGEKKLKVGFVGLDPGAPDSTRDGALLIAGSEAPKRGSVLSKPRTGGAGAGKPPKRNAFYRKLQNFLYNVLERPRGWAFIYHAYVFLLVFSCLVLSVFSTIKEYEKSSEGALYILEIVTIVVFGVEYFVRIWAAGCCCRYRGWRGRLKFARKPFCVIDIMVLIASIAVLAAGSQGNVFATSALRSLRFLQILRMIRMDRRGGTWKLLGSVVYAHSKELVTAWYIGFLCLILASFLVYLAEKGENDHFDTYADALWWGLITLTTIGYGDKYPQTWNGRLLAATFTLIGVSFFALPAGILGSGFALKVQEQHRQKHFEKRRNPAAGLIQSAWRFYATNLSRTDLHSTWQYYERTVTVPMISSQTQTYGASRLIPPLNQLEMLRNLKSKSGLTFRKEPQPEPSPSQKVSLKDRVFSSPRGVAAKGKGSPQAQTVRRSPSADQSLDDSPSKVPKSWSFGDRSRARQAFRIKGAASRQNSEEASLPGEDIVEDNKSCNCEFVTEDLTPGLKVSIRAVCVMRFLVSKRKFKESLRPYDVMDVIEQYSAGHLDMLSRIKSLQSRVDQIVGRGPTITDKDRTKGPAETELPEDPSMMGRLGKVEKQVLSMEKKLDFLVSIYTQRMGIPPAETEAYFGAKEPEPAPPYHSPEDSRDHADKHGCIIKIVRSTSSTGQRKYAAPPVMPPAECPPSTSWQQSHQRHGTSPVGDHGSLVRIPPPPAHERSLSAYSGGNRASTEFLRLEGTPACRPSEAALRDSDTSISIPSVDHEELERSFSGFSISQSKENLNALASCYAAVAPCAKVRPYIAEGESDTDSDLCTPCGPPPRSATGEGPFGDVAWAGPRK
KCNQ2 enhance: potentiators of rat KCNQ2 potassium channel; B-score at 10 µM; 310,000 tested, 0.54% active; AID 2239; CHO-K1 KCNQ2, FluxOR thallium flux fluorescence; active compounds read high;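 active means fluorescence ratio B-score at least 3 SD of library B-scores, with initial fluorescence B-score within 3 of them, cut at about 5.3 in these data; same plate scores as AID 2156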;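 further: B-score of peak minus minimum over baseline fluorescence ratio after K+ and Tl+ stimulus; positive B-score means potentiation of KCNQ2 with more thallium influx and brighter signal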
Kir21 conf inh: confirmation of mouse Kir2.1 potassium channel inhibitors; shares compounds with KCNQ2 enhance; Kir2.1-expressing cells, FluxOR thallium flux fluorescence; active compounds read low; Tl flux remaining, % of negative control (active compounds read low), % at 10 µM; 2,300 tested, 41% active; AID 2032;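 active means Primary-screen hit whose thallium flux fell at least 3 control SD below untreated wells in both duplicates, with normal baseline fluorescence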;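 further: 0% = blank wells without stimulus and 100% = stimulated no-compound controls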
HEK293 Tl flux: parental HEK293 activity in Kir2.1 inhibitor counter-screen | AID 2105 | FluxOR signal as % of negative control (100 = no effect), % at 10 µM | parental HEK293 cells, FluxOR thallium flux fluorescence; 0% = unstimulated blank wells | 2,300 tested, 19% active | shares compounds with KCNQ2 enhance;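 active means dye signal at least 3 control SD above or below untreated wells in both duplicates, raw fluorescence within 3, either direction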;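 further: percent is based on the flux ratio of peak minus minimum fluorescence over baseline F0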
CHO-K1 Tl ctr: counter-screen for KCNQ2 potentiators: effect in parental CHO-K1 cells. shares compounds with KCNQ2 enhance. FluxOR thallium flux fluorescence; zero = vehicle mean+3SD, 100% = vehicle-minus-blank window. activity increase over 3SD of controls, % at 10 µM. 1,200 tested, 43% active;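 active means signal rise of at least 3 SD above the untreated control mean, in both duplicate wells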;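 further: counter screen of KCNQ2 potentiator hits so any rise reflects channel-independent effects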
KCNQ1 sel pot: selectivity of KCNQ2 potentiators: effect on human KCNQ1; activation over 3SD threshold, % at 10 µM; AID 2283; shares compounds with KCNQ2 enhance; CHO KCNQ1 stable, FluxOR thallium flux fluorescence; beyond 3SD, as % of vehicle-control signal; 1,200 tested, 28% active;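 active means fluorescence ratio rise of at least 3 SD of vehicle wells above their mean, in both replicate wells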;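 further: 0% = vehicle mean plus 3 SD and 100% = vehicle minus unstimulated blank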
KCNQ2 pot conf: confirmation of rat KCNQ2 potassium channel potentiators; shares compounds with KCNQ2 enhance; CHO-KCNQ2 cells, FluxOR thallium flux fluorescence; potentiation, less the hit threshold, % at 10 µM; 1,200 tested, 68% active; AID 2287;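 active means fluorescence ratio rising 3 SD or more over the vehicle control mean in both replicates, plus primary screen hit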;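 further: peak minus minimum thallium fluorescence divided by baseline after K/Tl stimulus; 0% = vehicle mean plus 3 SD and 100% = vehicle minus unstimulated blank difference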
Kir21 spec: selectivity of KCNQ2 potentiators: effect on mouse Kir2.1; shares compounds with KCNQ2 enhance; HEK293 Kir2.1, FluxOR thallium flux fluorescence; activity over 3SD threshold, % at 10 µM; 1,200 tested, 2% active; AID 2345;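 active means fluorescence ratio rise of at least 3 SD above the vehicle-control mean, seen in both replicates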;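 further: 0% = vehicle mean plus 3 SD and 100% = vehicle minus no-stimulus blank window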
KCNQ2 W236L pot: potentiates the retigabine-insensitive rat KCNQ2 W236L mutant channel; shares compounds with KCNQ2 enhance; CHO KCNQ2-W236L, automated patch clamp current; current increase over 3SD of negative controls (%), active compounds read high, % at 25 µM; 940 tested, 10% active; AID 2558;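 active means current increase at least 3 SD of the untreated controls above them in both duplicate recordings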
Active calls of the source: *; i = inactive; . = no result given. Sampled rows, rich in hits. Any-hit rate of the full collection: about 1.6%.

SMILES	KCNQ2 block	KCNQ2 enhance	Kir21 conf inh	HEK293 Tl flux	others
NC(=O)CSCc1cccc(Br)c1	i	.	.	.
Cc1cccc(NC(=O)C23CCC(C)(C2Br)C3(C)C)c1 (stereo not drawn)	i	10.5*	i	i	CHO-K1 Tl ctr=-1.5;KCNQ1 sel pot=7.4*;KCNQ2 pot conf=-5.9;Kir21 spec=-46.7;KCNQ2 W236L pot=i
O=C(CCCc1c[nH]c2ccccc12)Nc1ccc(S(=O)(=O)Nc2ncccn2)cc1	i	.	.	.
COc1ccc(N2CCN(c3ccc(NC(=O)NN)cc3)CC2)cc1	i	1.77	.	.
OCCNCc1ccc(OCc2ccc(Cl)cc2Cl)cc1	i	.	31.0%*	i
Nc1nc2c(Cl)cc(Cl)cc2s1	i	0.89	.	.
O=C(Nc1cccc(Cl)c1N1CCCC1)c1ccc([N+](=O)[O-])o1	i	0.07	.	.
O=C(Cc1ccccc1)NCCc1cccc(Cl)c1	i	11.1*	i	i	CHO-K1 Tl ctr=-12.5;KCNQ1 sel pot=-13.1;KCNQ2 pot conf=23.4*;Kir21 spec=-38.1;KCNQ2 W236L pot=i
Cc1ccc(S(=O)(=O)NCCC(=O)NC(C)CCc2ccccc2)cc1 (stereo not drawn)	i	1.43	.	.
COc1ccc(O)c(CN2CCC(n3nccc3NC(=O)C3CCCC3)CC2)c1	i	.	.	.
Cc1cc(=O)oc2cc(OC(=O)c3ccco3)ccc12	i	0.19	i	i
OC1CCN(c2c3c(nc4cc(-c5cccc(F)c5)nn24)CCCC3)CC1	i	.	.	.
S=c1[nH]c2ccc(Cl)cc2[nH]1	i	1.19	.	.
CCOC(=O)N1CCN(C(=O)COc2ccc3ccccc3c2Br)CC1	i	8.69*	i	i	CHO-K1 Tl ctr=13.1*;KCNQ1 sel pot=17.8*;KCNQ2 pot conf=11.4*;Kir21 spec=-30.4;KCNQ2 W236L pot=i
CCN(c1ccccc1)S(=O)(=O)c1ccc(C(=O)Nc2ncccc2O)cc1	i	.	.	.
Cc1nn(C)cc1C(=O)Nc1cc(Oc2ccc(Cl)cc2)cc([N+](=O)[O-])c1	i	.	.	.
CCc1ccc(NC(=O)[C@H](C)NC(=O)C2CCN(C(=O)[C@@H](N)C(C)C)CC2)cc1	i	0.58	.	.
Cc1ccc(C(C(=O)NCCc2ccccc2)N(C(=O)c2csnn2)C2CC2)cc1 (stereo not drawn)	i	.	.	.
CCC1CCCCN1CCCNC(=O)CS(=O)(=O)Cc1nc(-c2cccc(OC)c2)oc1C (stereo not drawn)	i	0.11	.	.
Cc1sc2nc(SCC(N)=O)n(-c3ccccc3)c(=O)c2c1C	i	.	.	.
S=C(Cc1ccccc1)NCCc1ccccc1	i	.	.	.
O=C(c1cc2ccccc2cc1O)N1CCN(c2ccc([N+](=O)[O-])cc2)CC1	i	.	.	.
COC(=O)c1ccccc1NC(=O)NN1CCN(C)CC1	i	0.72	.	.
CN(CC(=O)N1CCN(c2ccccc2)CC1)C1CCCc2ccccc21 (stereo not drawn)	i	.	.	.
Cc1ccc(-n2c(C)n[nH]c2=S)cc1C	i	.	.	.
SMILES	KCNQ2 block	KCNQ2 enhance	Kir21 conf inh	HEK293 Tl flux	others
CCOC(=O)Cn1nc(C)c(NC(=O)COc2ccc(OC)cc2)c1C	i	2.11	.	.
OCCCn1c(C2CCCN2c2nc(-c3ccc(F)cc3)cs2)nc2cc(Cl)c(N3CCCCC3)cc21 (stereo not drawn)	i	10.4*	i	i	CHO-K1 Tl ctr=-12.6;KCNQ1 sel pot=-7.9;KCNQ2 pot conf=54.9*;Kir21 spec=-25.4;KCNQ2 W236L pot=i
COc1ccc(C(C)C)cc1S(=O)(=O)N1CCN(C)CC1	i	12.6*	i	i	CHO-K1 Tl ctr=48.1*;KCNQ1 sel pot=-9.0;KCNQ2 pot conf=-18.4;Kir21 spec=-35.7
Cn1nc(C(F)(F)F)c2cc(NC(=O)OCc3ccc(C(C)(C)C)cc3)sc21	i	6.27*	i	i	CHO-K1 Tl ctr=38.1*;KCNQ1 sel pot=-7.0;KCNQ2 pot conf=-15.5;Kir21 spec=-34.2
N=Nc1c(O)n(CC(=O)Nc2ccccc2)c2ccccc12	i	0.63	.	.
COc1cc(NS(=O)(=O)c2ccc(NC(=O)CCC(=O)O)cc2)nc(OC)n1	i	1.14	.	.
Cn1c(=O)n(C)c2cc(N3CCOCC3)c(NC(=O)c3ccc(F)cc3)cc21	i	1.15	.	.
COc1ccc(Nc2c3c(nc4ccccc24)CCC3)cc1	i	.	42.0%*	i
CC(C)c1ccc(NC(=O)C2CC2c2ccccc2)cc1 (stereo not drawn)	i	17.4*	i	i	CHO-K1 Tl ctr=19.6*;KCNQ1 sel pot=-8.7;KCNQ2 pot conf=28.1*;Kir21 spec=-23.9;KCNQ2 W236L pot=i
Cc1noc(C)c1COC(=O)CCOc1ccccc1	i	1.08	.	.
COc1ccccc1/C=C(\NC(=O)c1ccccc1)C(=O)NCc1ccco1	i	0.73	i	i
CN1C(=O)/C(=N\OC(=O)c2cccc3ccccc23)c2ccccc21	i	5.36*	i	i	CHO-K1 Tl ctr=-16.3;KCNQ1 sel pot=-11.8;KCNQ2 pot conf=-19.1;Kir21 spec=-35.5
Cc1onc(-c2ccccc2)c1C(=O)/C=C/N(C)C	i	1.5	.	.
CSCCC(NC(=O)c1ccccc1Cl)C(=O)N1CCC1 (stereo not drawn)	i	0.67	.	.
Fc1ccc(CSc2nnc(-c3ccncc3)o2)cc1	i	1.53	.	.
N#Cc1c(NCCN)nc(-c2ccccc2)c2c1CCCC2	i	.	45.5%*	i
COc1c(OC(C)=O)c(=O)n2c3ccccc3c3ccnc1c32	i	.	.	.
Cc1cc(C)c(OCCCCNCc2ccccc2)c(Cl)c1	i	.	12.0%*	i
CC1=C(C(=O)O)N2C(=O)C(NC(=O)c3ccccc3Cl)C2SC1 (stereo not drawn)	i	12.6*	i	i	CHO-K1 Tl ctr=4.5*;KCNQ1 sel pot=-23.5;KCNQ2 pot conf=-8.6;Kir21 spec=-32.1
Cc1ncc(N=Nc2ccc(F)cc2)c(-c2ccc(Cl)cc2)n1	i	0.06	.	.
Cc1ccc(S(=O)(=O)/N=C/c2c(O)ccc3ccccc23)cc1	i	.	.	.
COC(CNC(=O)c1c[nH]c2ccc(S(=O)(=O)N(C)c3ccc(F)cc3)cc2c1=O)OC	i	.	.	.
CCOc1ccccc1NC(=O)NC(C)c1ccc2c(c1)OCO2 (stereo not drawn)	i	5.83*	i	i	CHO-K1 Tl ctr=4.2*;KCNQ1 sel pot=73.0*;KCNQ2 pot conf=24.8*;Kir21 spec=-36.9;KCNQ2 W236L pot=i
CCCc1sc(N/N=C/c2ccccn2)nc1-c1ccc(F)cc1	i	5.76*	i	i	CHO-K1 Tl ctr=-5.9;KCNQ1 sel pot=11.8*;KCNQ2 pot conf=-22.8;Kir21 spec=-31.4
O=C(CC12CC3CC(CC(C3)C1)C2)Nc1ccc(C(=O)O)cc1	i	.	.	.
O=C(CN1CCC(Cc2ccccc2)CC1)NCCc1ccc(F)cc1	i	16*	.	.	CHO-K1 Tl ctr=68.6*;KCNQ1 sel pot=-18.8;KCNQ2 pot conf=56.2*;Kir21 spec=-90.2;KCNQ2 W236L pot=i
